Experimental findings from PubChem BioAssay AID488890 (Southern Research Specialized Biocontainment Screening …, 2010) are described below.

The structures appear in SMILES notation. The whole screen tested about 320,000 compounds, of which about 1,300 (0.41%) were called active. About 3% were inconclusive and are not listed. The rule behind the calls is not given here. The list is a sample of the results. Entries with a potency or affinity are not part of this list.

The nature of this experiment: growth inhibition of non-replicating M. tuberculosis (AID 488890).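 Note: plate controls were DMSO cells for no effect and high antibiotic wells for full effect.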 As to conditions: Mycobacterium tuberculosis non-replicating, at 25 µM, stronger effect = higher value.
On to `Cn1c(C(=O)N[C@@H](Cc2ccccc2)C(=O)O)cc2cc(F)ccc21`, for which the inhibition was -8.03%. The same measure for `Cc1ccc(N2C(=O)NC(NC(=O)C(C)(C)C)(C(F)(F)F)C2=O)cc1C` (configuration not stated): -24.4%; for `Cc1cc(C)n(-c2nc(SCCN(C)C)c3c4c(sc3n2)COC(C)(C)C4)n1`: 65.5%; for `Cc1cc(C)n(-c2nc(NCC(C)O)c3c4c(sc3n2)CCCC4)n1` (configuration not stated): 79.3%. In the case of `Cc1cc(C)n(-c2nc(SCC(=O)O)c3c4c(sc3n2)COC(C)(C)C4)n1`, the inhibition came out at 78.8%. The same measure for `Cc1cc(C)n(-c2nc(NCCCN(C)C)c3c4c(sc3n2)CCCC4)n1`: 75.9%; for `O=C1CCCN1CC(O)CS(=O)(=O)Cc1ccccc1` (configuration not stated): -12.3%. To `COc1ccc(C2C(C(C)=O)=C(C)Nc3ncnn32)c(OC)c1OC` (configuration not stated) belongs -4.13%. Turning to `Cc1cccn2c(NC(=O)c3cccs3)c(-c3ccccc3)nc12`, the inhibition is -0.63%. `c1ccc(-c2nnc(-c3ccccn3)c(-c3ccccn3)n2)nc1`: the inhibition came to 10.5%. For the compound `Cc1nnc(-c2ccccc2)nc1N(C)C`, the inhibition stood at 21.8%. With `COc1cc(CNc2ccc3[nH]c(=O)[nH]c3c2)ccc1OCc1ccc(Cl)cc1`, the inhibition was 32.9%. As to `CCc1ccc(C(=O)COC(=O)CNC(=O)c2ccc(Br)o2)cc1`, the inhibition stood at 43.3%.

For the compound `CC(=O)c1ccc(OC(=O)c2ccc(Br)o2)cc1`, the inhibition stood at 79.1%.

For the compound `Cc1ccc(CC(=O)N2CCN(C)CC2)cc1`, the inhibition is -6.84%. For `CNc1c([N+](=O)[O-])cnn1-c1ccccc1Cl`, the inhibition is 10.6%. To `Cc1ccccc1-c1cnn(-c2cccc([N+](=O)[O-])c2)c1N` belongs 14.7%; to `O=C(CSc1n[nH]c(=O)n1-c1cccnc1)Nc1ccccc1Cl`, -0.8%; to `O=C(Nc1ccccc1N1CCOCC1)C1=NN(c2c(F)c(F)cc(F)c2F)C(=O)CC1`, -3.73%. The same measure for `N#Cc1ccsc1NC(=O)c1cccc([N+](=O)[O-])c1`: 2.42%; for `O=C(Nc1nccs1)c1ccc(Cl)c([N+](=O)[O-])c1`: -5.17%; for `COC(=O)c1ccccc1S(=O)(=O)N1CCC(C(=O)NCC2CCCO2)CC1` (configuration not stated): -9.14%. For `CN(C(=O)COC(=O)c1ccc(Cl)cc1N)C1CCCCC1`, the inhibition stood at 24.6%. Consider `CN(C(=O)COC(=O)c1cc(NS(=O)(=O)c2cc([N+](=O)[O-])ccc2Cl)ccc1O)C1CCCCC1`, for which the inhibition is 35.1%. Consider `CCN(CC)c1ccc(-c2nnc(SCC(=O)Nc3ccccc3C#N)n2-c2ccccc2)cc1`, for which the inhibition stood at 41%. Take `CC1(C)CC(=O)C2=C(C1)OC(N)=C(C#N)C2c1ccccc1` (configuration not stated): the inhibition came out at 24.7%.

In the case of `CC1(C)CC(=O)C2=C(C1)OC(N)=C(C#N)C2Cc1ccccc1` (configuration not stated), the inhibition amounted to 25%. The same measure for `Cc1cc2oc(=O)cc(CN3CCc4ccccc43)c2cc1Cl`: -0.24%. `COc1ccc(CCn2c(N)cc(=O)[nH]c2=S)cc1OC`: the inhibition worked out at 10.4%. Turning to `CCOc1ccc(CCNC(=O)CCn2nc(C)c3c(C)n(-c4ccccc4)nc3c2=O)cc1`, the inhibition is -11.8%. With `O=C(OCc1cnc(Cl)s1)c1ccccc1Cl`, the inhibition worked out at 56.8%. Turning to `O=C(OCc1cncs1)c1ccccc1Cl`, the inhibition was found to be 32.7%.

With `CCOC(=O)CSc1nnc(CNC(=O)c2cccs2)n1-c1cccc(C)c1`, the inhibition was found to be 33%. With `C[C@@H]1CCCCCCCCC(=O)OCCN(C(=O)OC(C)(C)C)[C@H](C)CCCCCCCCC(=O)OCCN(C(=O)OC(C)(C)C)[C@H](C)CCCCCCCCC(=O)OCCN(C(=O)OC(C)(C)C)[C@H](C)CCCCCCCCC(=O)OCCN1C(=O)OC(C)(C)C`, the inhibition was -3.81%.

In the case of `O=[N+]([O-])c1cccc(-c2nnc(SCc3cccnc3)o2)c1`, the inhibition was 43.9%. Regarding `O=[N+]([O-])c1ccc(CSc2nnc(-c3cnccn3)o2)cc1`, the inhibition was determined as 66.9%.

As to `Clc1ccc(CSc2nnc(-c3cccnc3)o2)cc1`, the inhibition amounted to 47.9%. Consider `Brc1ccc(CSc2nnc(-c3cccnc3)o2)cc1`, for which the inhibition is -15.4%.

In the case of `Cc1cc(C(=O)Nc2ccccc2C)on1`, the inhibition is -6.92%. With `CCCC(=O)Nc1ccc(C(=O)/C=C/c2ccc(SC)cc2)cc1`, the inhibition came out at 42.6%. With `COc1cc2c(cc1OC)C(c1cc3cccc(C)c3[nH]c1=O)N(C(=O)c1ccco1)CC2` (configuration not stated), the inhibition is 30.4%. Take `COc1ccc(NC(=S)NCc2ccc(F)cc2)c(OC)c1`: the inhibition came to 14.9%. As to `CC1CCN(C(=O)CN(CCc2ccccc2)S(C)(=O)=O)CC1`, the inhibition was -0.19%. For `O=C(O)CCN1C(=O)/C(=C\c2ccncc2)SC1=S`, the inhibition came to 38.8%.

For `O=C(O)CCCN1C(=O)/C(=C/c2ccncc2)SC1=S`, the inhibition was 65%. The same measure for `Cn1c(CNC(=O)CNS(=O)(=O)c2ccccc2)cc(=O)n(C)c1=O`: -2.98%.

For the compound `CCCCn1c(N)c(N(CC)C(=O)CCc2ccccc2)c(=O)[nH]c1=O`, the inhibition is 9.68%. For the compound `O=C(c1cccc(F)c1F)N1CCCC1`, the inhibition is -8.96%. In the case of `O=C(c1cccc2ccccc12)N1CCCCC1`, the inhibition was -8.51%. On to `CCOP(=O)(OCC)C(NC(=O)C(F)(F)F)c1ccccc1` (configuration not stated), for which the inhibition was 3.99%.

In the case of `CCOc1ccc(C(=O)CC(=O)C(=O)NCCc2ccc(OC)c(OC)c2)cc1`, the inhibition worked out at 31.3%. For `COc1ccc(S(=O)(=O)CCC(=O)NCCc2cccc(C)c2)cc1`, the inhibition was -8.54%. Take `Cc1nc2cc(NS(=O)(=O)c3ccccc3F)ccc2s1`: the inhibition was 3.43%. Take `COc1ccccc1Oc1cc(-n2nc(C)cc2C)ncn1`: the inhibition is 30%. To `CCOC(=O)c1cnc(Nc2nc3ccccc3o2)nc1CSc1ncccn1` belongs 1.64%; to `CCOC(=O)c1cnc(Nc2nc3ccccc3o2)nc1CSC(=S)N(CC)CC`, 28.1%; to `CCn1ncc(C(=O)Nc2ccc(F)cc2)c1C`, -7.3%. The same measure for `O=C(CCn1c(=S)[nH]c2ccccc2c1=O)Nc1cccc(Cl)c1`: -2.2%; for `N=c1n(Cc2ccccc2)c2ccccc2n1CC(O)COc1ccccc1` (configuration not stated): 70.8%. The same measure for `COc1ccccc1OCC(O)Cn1c(=N)n(Cc2ccccc2)c2ccccc21` (configuration not stated): 45%.

Turning to `CC(=O)Nc1ccc(OCC(O)Cn2nc(C)c(C(C)=O)c2C)cc1` (configuration not stated), the inhibition is -9.63%.

In the case of `COc1ccc(C(=O)C2CCCN(C(=O)c3c4c(nn3C)CCCC4)C2)cc1F` (configuration not stated), the inhibition is -19.7%.

For `CCOC(=O)c1ccc(NC(=O)C2C3C=CC(O3)C2C(=O)O)cc1` (configuration not stated), the inhibition was 20.5%. Regarding `Cc1ccc(C(=O)Nc2ccc3c(c2)CCC3)o1`, the inhibition turned out to be 79.8%. Consider `O=C(Nc1ccc2c(c1)Cc1ccccc1-2)c1ccc(Br)o1`, for which the inhibition is 53.9%. For the compound `COC(=O)Cc1ccc(NC(=O)c2ccc(Br)o2)cc1`, the inhibition amounted to 72.6%. As for `COC(=O)c1ccc(NC(=O)C2C3C=CC(O3)C2C(=O)O)cc1` (configuration not stated), the inhibition worked out at 5.13%. Consider `CCN(CC)c1ccc(NC(=O)c2ccc(Br)o2)cc1`, for which the inhibition was 52.8%. Turning to `CC(NC(=O)CCSCCC(=O)NC(C)c1ccccc1)c1ccccc1` (configuration not stated), the inhibition amounted to 21.4%.

With `Cc1cc(C(=O)N2CCN(c3ccc(F)cc3)CC2)on1`, the inhibition worked out at 53.3%. As to `COc1ccc(C2=NS(=O)(=O)N(C)C(C(=O)Nc3ccc(OC)c(OC)c3)=C2)cc1`, the inhibition stood at 17.6%. Take `NC(=O)CC(NC(=O)c1ccc(Br)cc1)c1ccc(NC2CCCCCC2)c([N+](=O)[O-])c1` (configuration not stated): the inhibition was determined as 7.44%. As to `CC1(C)CC(=O)c2cc(C(=O)O)c(=O)n(-c3ccccc3)c2C1`, the inhibition turned out to be 15.2%. The same measure for `CC1(C)CC(=O)c2cc(C(=O)Nn3cnnc3)c(=O)n(-c3ccccc3)c2C1`: 9%; for `COc1ccccc1CCC(=O)OCC(=O)NCc1ccc(OC)c(OC)c1`: -1.1%; for `COc1ccccc1C1NC(=O)CCC1[N+](=O)[O-]` (configuration not stated): 3.51%. For `O=[N+]([O-])c1c(Nc2ccccc2O)ccc2nonc12`, the inhibition was 61.7%. To `O=C(O)c1cccc(Nc2ccc([N+](=O)[O-])c3nonc23)c1` belongs 16.5%; to `O=C(O)c1ccccc1Nc1ccc([N+](=O)[O-])c2nonc12`, 8.28%; to `CCOc1ccc(Nc2ccc3nonc3c2[N+](=O)[O-])cc1`, -4.04%. The same measure for `O=C(O)c1ccc(Nc2ccc([N+](=O)[O-])c3nonc23)cc1`: 25.2%; for `NS(=O)(=O)c1ccc(Nc2ccc([N+](=O)[O-])c3nonc23)cc1`: 66.5%; for `COc1ccccc1N1C(=S)N=C(Nc2c(C)cccc2C)C12CCCC2`: 15.9%.

As to `CC(C)(C)NC(=O)C1CCCN(S(=O)(=O)c2ccc(-n3cnnn3)cc2)C1` (configuration not stated), the inhibition was determined as 17%. For the compound `COC(=O)CNC(=O)CSc1nnc2cc(C)c3ccccc3n12`, the inhibition was -0.34%. With `CC(/C=C/C1[C@H](C)C[C@H](O[C@@H]2O[C@H](CO)[C@@H](O)[C@H](O)[C@H]2O)CC1(C)C)O[C@H]1O[C@H](CO)[C@@H](O)[C@H](O)[C@H]1O` (some centres not stated), the inhibition is -10.5%. For `Cc1ccc2c(-c3ccc([N+](=O)[O-])cc3)cc(=O)[nH]c2c1`, the inhibition was -4.88%.

With `Cc1cccn2c(=O)c(C=Nc3ccccc3)c(NCc3ccco3)nc12`, the inhibition came out at 56.2%. In the case of `Cc1ccc2nc(NCc3ccco3)c(C=NCc3ccco3)c(=O)n2c1`, the inhibition turned out to be 0.74%. To `O=C(CN1CCN(S(=O)(=O)c2ccccc2)CC1)NC(=O)NCc1ccco1` belongs 1.38%; to `O=C(O)c1ccccc1NCc1ccncc1`, 4.81%; to `C[C@]12CCC(=O)C=C1CCC1C2CC[C@@]2(C)C1CC[C@]2(C)O` (some centres not stated), 11.1%.

Take `CCOC(=O)c1cc(-c2ccc(/C=N\n3cnnc3)o2)ccc1Cl`: the inhibition came out at 10%. `CCCCOC(=O)c1ccc(-c2ccc(/C=N/NC(=S)NCC)o2)cc1`: the inhibition stood at 73.2%. With `CCCCOC(=O)c1cc(-c2ccc(/C=N/n3cnnc3)o2)ccc1Cl`, the inhibition came to 75.6%. As to `O=Cc1ccc(-c2ccc(C(=O)O)cc2)o1`, the inhibition is -8.13%.

In the case of `CC(=O)C1=C(O)C(=O)N(CCC(=O)O)C1c1cccc(F)c1` (configuration not stated), the inhibition is -0.65%. Consider `CCCC(=O)NNc1c2ccccc2nc2ccccc12`, for which the inhibition came to 74.5%. `O=C(NNc1c2ccccc2nc2ccccc12)c1ccc(O)cc1`: the inhibition was determined as 42%.

Take `CCOc1ccc(S(=O)(=O)Nc2ccc(C(=O)NCCCN3CCOCC3)cc2)cc1`: the inhibition is -11.7%. Regarding `CCC(C)C(NC(=O)C1CCC(C)CC1)C(=O)NCc1ccco1` (configuration not stated), the inhibition is -7.14%. On to `C/C(=N\NC(=O)C(c1ccccc1)c1ccccc1)c1ccccn1`, for which the inhibition was 78.2%. `C/C(=N/NC(=O)CNC(=O)c1ccccn1)c1ccc([N+](=O)[O-])cc1`: the inhibition was -2.72%. For the compound `O=S(=O)(c1ccc2nc(-c3ccccc3)[nH]c2c1)N1CCN(c2ccc(Cl)cc2)CC1`, the inhibition is -14.5%. Turning to `C/C(=N\Nc1ncc(Cl)cc1Cl)c1ccc(OC(F)F)cc1`, the inhibition was 66.3%. The same measure for `COc1ccc(/C(C)=N/Nc2ccccc2Cl)c(O)c1`: 9.47%; for `COc1ccc([N+](=O)[O-])cc1NC(=O)c1cn(-c2ccc(Cl)cc2)c(=O)c2ccccc12`: -16.7%.
